The full ranking holds about 11,000 sequences; the median of “log2 fold change” is about 0.00022, and the highest 2% start at about 0.34. Some of the results follow.
What follows are sequences tested against GST-SBP-SLBP (stem-loop binding protein) (Homo sapiens, UniProt Q14493 1-270) (assay: targeted RNA Bind-n-Seq; RBNS binding buffer: 25 mM Tris pH 7.5, 150 mM KCl, 3 mM MgCl2, 0.1% Tween, 0.5 mg/mL BSA, 1 mM DTT; 27 nM protein, 750 pM RNA pool; temperature not stated; high values mean tight binding). Settings: protein: recombinant; tags: N-terminal GST and SBP (pGEX6P1-SBP); structured_RNA.
Summary of the method: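 Read counts per sequence supply the binding signal, defined as the DEseq fold change on a binary-logarithm scale. These counts came from RNA of a designed, T7-transcribed oligo pool at 750 pM that bound 27 nM of GST-SBP-tagged protein, made in Rosetta(DE3) pLysS E. coli and glutathione-purified, in RBNS binding buffer. The bound RNA was reverse transcribed with a 10-nucleotide barcoded primer, PCR-amplified and sequenced on a MiSeq with 200-cycle paired-end reads, then processed with FLASH and HISAT2 and collapsed by barcode.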

Sequence | binding signal [log2 fold change]
GGUCACGUCUCAAUCAACUCAUACGAGGGGGGGAAAACCCCUUUACCCUCAAACUCAACAGCUCGCAGUCAAG | 0.382 ± 0.399
GGUCACGUCUCAAUCAACUCAUACGAGGGGGGGAAAACCCCUUUACCCUCAAUAUCAACAGCUCGCAGUCAAG | 0.313 ± 0.436
GGUCACGUCUCAAUCAACUCAUAAGAGGGGGGGAAAACCCCUUUACCCUCACACUCAACAGCUCGCAGUCAAG | 0.455 ± 0.444
GGUCACGUCUCAAUCAACUCACAAGAGGGGGGGAAAACCCCUUUACCCUCACUCUCAACAGCUCGCAGUCAAG | 0.304 ± 0.385
GGUCACGUCUCAAUCAACUCACAAGAGGGGGGGAAAACCCCUUUACCCUCGUCCUCAACAGCUCGCAGUCAAG | 0.385 ± 0.429
GGUCACGUCUCAAUCAACUCGCAAGAGGGGGGGAAAACCCCUUUACCCUCACAAUCAACAGCUCGCAGUCAAG | 0.536 ± 0.414
GGUCACGUCUCAAUCAACUCUUUCUCAGGAGUUUCCUCCUGCAUUUUCAACAGCUCGCAGUCAAG | 0.312 ± 0.164
GGUCACGUCUCAAUCAACUCAUCCCCAGGAGUUUGCUCCUGCAUUCUCAACAGCUCGCAGUCAAG | 0.306 ± 0.225
GGUCACGUCUCAAUCAACUCAGUCUCAGGAGUUUCCUCCUGCUAUUUCAACAGCUCGCAGUCAAG | 0.343 ± 0.24
GGUCACGUCUCAAUCAACUCAUCCUCAGGAGUUUCCUCCUGCAAACUCAACAGCUCGCAGUCAAG | 0.314 ± 0.204
GGUCACGUCUCAAUCAACUCAGUCCCAGGAGUUUUCUCCUGCUAAUUCAACAGCUCGCAGUCAAG | 0.335 ± 0.235
GGUCACGUCUCAAUCAACUCAGUCCCAGGAGUUUCCUCCUGUAAAUUCAACAGCUCGCAGUCAAG | 0.371 ± 0.28
GGUCACGUCUCAAUCAACUCAAUCCCAGGAGUUUGCUCCUGCAUAUUCAACAGCUCGCAGUCAAG | 0.355 ± 0.208
GGUCACGUCUCAAUCAACUCAAUCUCAGGAGUUUUCUCCUGCUAUUUCAACAGCUCGCAGUCAAG | 0.339 ± 0.222
GGUCACGUCUCAAUCAACUCAUCCUCAGGAGUUUGCUCCUGCAUAUUCAACAGCUCGCAGUCAAG | 0.313 ± 0.205
GGUCACGUCUCAAUCAACUCAUCCGCAGGAGUUUCCUCCUGGUAUUUCAACAGCUCGCAGUCAAG | 0.483 ± 0.25
GGUCACGUCUCAAUCAACUCAAUCCCAGGAGUUUCCUCCUGUUUUUUCAACAGCUCGCAGUCAAG | 0.312 ± 0.215
GGUCACGUCUCAAUCAACUCAUCUCCAGGAGUUUCCUCCUGCUUUUUCAACAGCUCGCAGUCAAG | 0.328 ± 0.198
GGUCACGUCUCAAUCAACUCUUAAGAGGGGGGGAAAACCCCUUUACCCUCGCCAUCAACAGCUCGCAGUCAAG | 0.455 ± 0.394
GGUCACGUCUCAAUCAACUCUUAAGAGGGGGGGAAAACCCCUUUACCCUCAACGUCAACAGCUCGCAGUCAAG | 0.385 ± 0.451
GGUCACGUCUCAAUCAACUCUUAAGAGGGGGGGAAAACCCCUUUACCCUCAAAAUCAACAGCUCGCAGUCAAG | 0.666 ± 0.398
GGUCACGUCUCAAUCAACUCUUCUCCCAGGGAAAGCCCUGGUAAACUCAACAGCUCGCAGUCAAG | 0.33 ± 0.26
GGUCACGUCUCAAUCAACUCAUCGCCCAGGGAAAGCCCUGGUUAAUUCAACAGCUCGCAGUCAAG | 0.329 ± 0.337

Sequence | binding signal [log2 fold change]
GGUCACGUCUCAAUCAACUCAAUCCCCAGGGAAAUCCCUGGUAAAUUCAACAGCUCGCAGUCAAG | 0.453 ± 0.315
GGUCACGUCUCAAUCAACUCUUCUCCCAGGGAAAUCCCUGGUAAACUCAACAGCUCGCAGUCAAG | 0.359 ± 0.267
GGUCACGUCUCAAUCAACUCAACUCCCAGGGAAACCCCUGGUAAAUUCAACAGCUCGCAGUCAAG | 0.307 ± 0.342
GGUCACGUCUCAAUCAACUCUUCUUCCAGGGAAAUCCCUGGUAAUUUCAACAGCUCGCAGUCAAG | 0.413 ± 0.238
GGUCACGUCUCAAUCAACUCAUCCCCCAGGGAAAUCCCUGGUUAAUUCAACAGCUCGCAGUCAAG | 0.368 ± 0.293
GGUCACGUCUCAAUCAACUCUUCUUCCAGGGAAAUCCCUGGCAAACUCAACAGCUCGCAGUCAAG | 0.309 ± 0.268
GGUCACGUCUCAAUCAACUCUUCUCCCAGGGAAAUCCCUGGUAUACUCAACAGCUCGCAGUCAAG | 0.329 ± 0.25
GGUCACGUCUCAAUCAACUCAAUCUCCAGGGAAAUCCCUGGCUAAUUCAACAGCUCGCAGUCAAG | 0.315 ± 0.249
GGUCACGUCUCAAUCAACUCAAUCUCCAGGGAAAUCCCUGGUUAAUUCAACAGCUCGCAGUCAAG | 0.348 ± 0.266
GGUCACGUCUCAAUCAACUCUCAAGAGGGGGGGAAAACCCCUUUACCCUCAUUAUCAACAGCUCGCAGUCAAG | 0.622 ± 0.45
GGUCACGUCUCAAUCAACUCAUUAGAGGGGGGGAAAACCCCUUUACCCUCAUCAUCAACAGCUCGCAGUCAAG | 0.333 ± 0.443
GGUCACGUCUCAAUCAACUCCUCAGAGGGGGGGAAAACCCCUUUACCCUCCUUAUCAACAGCUCGCAGUCAAG | 0.431 ± 0.416
GGUCACGUCUCAAUCAACUCUAAAGAGGGGGGGAAAACCCCUUUACCCUCAUCAUCAACAGCUCGCAGUCAAG | 0.394 ± 0.392
GGUCACGUCUCAAUCAACUCUAAAGAGGGGGGGAAAACCCCUUUACCCUCCUACUCAACAGCUCGCAGUCAAG | 0.315 ± 0.441
GGUCACGUCUCAAUCAACUCCUCAGAGGGGGGGAAAACCCCUUUACCCUCAUUAUCAACAGCUCGCAGUCAAG | 0.4 ± 0.421
GGUCACGUCUCAAUCAACUCUAUAGAGGGGGGGAAAACCCCUUUACCCUCAUCAUCAACAGCUCGCAGUCAAG | 0.306 ± 0.416
GGUCACGUCUCAAUCAACUCACUAGAGGGGGGGAAAACCCCUUUACCCUCAUCGUCAACAGCUCGCAGUCAAG | 0.311 ± 0.421
GGUCACGUCUCAAUCAACUCACUAGAGGGGGGGAAAACCCCUUUACCCUCAUUAUCAACAGCUCGCAGUCAAG | 0.408 ± 0.406
GGUCACGUCUCAAUCAACUCCACGGAGGGGGGGAAAACCCCUUUACCCUCAAAUUCAACAGCUCGCAGUCAAG | 0.543 ± 0.46
GGUCACGUCUCAAUCAACUCCUCAGAGGGGGGGAAAACCCCUUUACCCUCCCAUUCAACAGCUCGCAGUCAAG | 0.356 ± 0.426
GGUCACGUCUCAAUCAACUCUCUAGAGGGGGGGAAAACCCCUUUACCCUCCCAUUCAACAGCUCGCAGUCAAG | 0.325 ± 0.44
GGUCACGUCUCAAUCAACUCCCCAGAGGGGGGGAAAACCCCUUUACCCUCAAAUUCAACAGCUCGCAGUCAAG | 0.402 ± 0.428
